High-throughput results from PubChem.
BoNT-A LC inh2 = blocks Botulinum neurotoxin A light chain protease. multiplex microsphere protease substrate cleavage, flow cytometry. inhibition, % at 10 µM. actives 0.17% (n = 360,000); in the data active = inhibition above about 30%; inconclusive = no clear call, values can overlap the other calls; also: plate controls were buffer without enzyme for full effect and enzyme alone for no effect
Mtb FBA inh = inhibits M. tuberculosis FBA enzyme | inhibition, % at 1 µM | AID 588726 | P9WQA3 | actives 2.3% (n = 360,000) | purified M. tuberculosis FBA, fluorescence read-out;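 also: 0% = vehicle and 100% = reference inhibitor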
Target sequence (P9WQA3 whole entry, looked up): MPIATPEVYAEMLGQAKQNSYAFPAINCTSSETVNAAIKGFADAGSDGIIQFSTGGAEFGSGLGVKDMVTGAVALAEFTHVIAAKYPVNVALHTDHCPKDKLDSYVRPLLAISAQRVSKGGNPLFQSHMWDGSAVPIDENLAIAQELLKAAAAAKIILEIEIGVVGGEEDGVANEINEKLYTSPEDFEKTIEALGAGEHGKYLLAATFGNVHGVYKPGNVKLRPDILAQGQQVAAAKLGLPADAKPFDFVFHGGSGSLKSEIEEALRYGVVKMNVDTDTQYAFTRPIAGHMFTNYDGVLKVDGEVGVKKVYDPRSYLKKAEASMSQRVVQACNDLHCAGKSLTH
Anthrax LF inh2 = blocks Bacillus anthracis lethal factor protease; AID 588501; inhibition, % at 10 µM; actives 0.12% (n = 360,000); multiplex microsphere protease cleavage assay, LF; P15917; in the data active = inhibition above about 30%; inconclusive = no clear call, values can overlap the other calls; also: plate controls were buffer without enzyme for full effect and enzyme alone for no effect
GDH-TPI counter-1 = counter-screen for M. tuberculosis FBA inhibitors: GDH-TPI coupled enzymes; GDH-TPI coupled enzyme counterscreen, NADH absorbance; actives 1.2% (n = 360,000); AID 588335; inhibition, % at 4.8 µM; in the data active = inhibition above about 30%;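 also: 0% = DMSO wells and 100% = wells lacking the enzyme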
BoNT-F LC inh = BoNT F light chain protease inhibition. AID 588497. actives 0.22% (n = 360,000). Multiplex microsphere protease cleavage assay, flow cytometry. inhibition, % at 10 µM; in the data active = inhibition above about 35%, passing the limit was not always enough; inconclusive = no clear call, values can overlap the other calls; also: plate controls were buffer without enzyme for full effect and enzyme alone for no effect
Bead autofluor = counter-screen for toxin protease inhibitors: compound fluorescence | compound autofluorescence counterscreen, microsphere flow cytometry; stronger effect = higher value | actives 3.1% (n = 360,000) | fluorescence intensity (no concentration beside the values) | AID 624483; in the data active = fluorescence intensity above about 16000; inconclusive = no clear call, values can overlap the other calls
Mtb FBA confirm = Mtb FBA inhibition, confirmed. shares compounds with Mtb FBA inh. purified M. tuberculosis FBA, fluorescence read-out. inhibition, % at 1 µM. actives 78% (n = 5,600). AID 651616;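 also: 0% = vehicle wells and 100% = reference inhibitor wells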
GDH-TPI counter-2 = counter-screen for M. tuberculosis FBA inhibitors: GDH-TPI coupled enzyme inhibition; GDH-TPI coupled enzyme counterscreen, fluorescence; actives 81% (n = 5,600); shares compounds with Mtb FBA inh; AID 652141; inhibition, % at 1 µM; in the data active = inhibition above about 10%
The depositor's hits bear a star; ? = inconclusive; . = not tested or not shown; + = active, no number. Shown are actives, neighbours in structure and some others; about 6.6% of the full set was active somewhere. Rule as the data show it, unless noted: active = inhibition above about 27%; inactive = the rest.

SMILES	BoNT-A LC inh2	Mtb FBA inh	Anthrax LF inh2	GDH-TPI counter-1	BoNT-F LC inh	Bead autofluor	Mtb FBA confirm	GDH-TPI counter-2
O=C1NC(c2cccc(OCc3ccccc3)c2)Nc2ccccc21 (centres undefined)	0	42*	-6	0	-1	3716	168*	134*
CCn1cc(C(=O)N2CC(C)CC(C)C2)c(=O)c2cc(S(=O)(=O)N(C)C)ccc21 (centres undefined)	-1	5	-2	25	-10	4547	.	.
O=C(Cc1c(F)cccc1Cl)Nc1ccc(S(=O)(=O)NCC2CCCO2)cc1 (centres undefined)	-1	2	2	-4	-3	4705	.	.
CCN(CC)CCNC(=O)c1cn(CCOC)c(=O)c2c1c1ccccc1n2C	-1	25	-3	17	25	3584	.	.
Nc1[nH]ncc1-c1ccc(F)cc1	0	108*	-2	11	4	2000	10	-6
COc1ccc(OC)c(/C=C/C(=O)N2CCN(S(=O)(=O)c3ccc(C)cc3C)CC2)c1	0	29*	-2	12	-1	3909	-2	-3
O=C(N/N=C\c1ccc[nH]1)c1cncc(Br)c1	-4	4	0	26	-4	6207	.	.
CC(=O)COc1ccc2c(-c3cccc([N+](=O)[O-])c3)cc(=O)oc2c1	-1	36*	-1	5	-6	2898	108*	74*
c1ccc(OCCSc2nnnn2-c2ccccc2)cc1	0	-2	-8	3	3	3295	.	.
Cc1c(OCC(=O)NC(Cc2ccc(Cl)cc2)C(=O)O)ccc2c3c(c(=O)oc12)CCC3 (centres undefined)	0	6	2	7	-17	3840	.	.
COc1ccc([C@H]2CC(=O)C=C(c3cc(OC)ccc3OC)C2)cc1	0	0	-4	13	-3	2894	.	.
COc1ccc(-c2ccc(-c3nnc(Cc4ccc(OC)c(OC)c4)o3)cc2)cc1	1	39*	-5	15	4	22185*	-4	-2
CCN1C(=O)CS/C1=N\S(=O)(=O)c1ccc(C)cc1	0	47*	0	4	-1	3418	77*	79*
Cc1ccc(CCNC(=O)Cn2ccc3cc(S(=O)(=O)N4CCCC4)ccc32)cc1	0	84*	-2	-8	-6	5611	44*	27*
Cc1cc(OC(C)C(=O)NCc2ccncc2)c2c3c(c(=O)oc2c1)CCCC3 (centres undefined)	0	71*	-2	10	-1	4278	178*	154*
CSc1nc(-c2ccccc2)cc(C(F)(F)F)c1C#N	3	2	3	7	-1	2476	.	.
CC(C)Nc1nc(NCCOc2ccccc2)c2sccc2n1	0	5	6	11	-6	2986	.	.
COc1ccc(C(=O)OC2CCN(c3ncc(C(F)(F)F)cc3Cl)CC2)cc1	1	3	2	-5	5	5195	.	.
Cc1cccn2c(=O)c3cc(C#N)c(=NC(=O)c4cccs4)n(CC(C)C)c3nc12	7	35*	-8	1	?	4607	+	190*
COC(=O)Cc1c(C)c2ccc(OC3CCCCC3=O)cc2oc1=O (centres undefined)	1	103*	12	13	17	3433	140*	144*
Cc1ccn2cc(-c3ccc(NS(=O)(=O)c4ccccc4)cc3)nc2c1	0	6	-4	8	-8	9878	.	.
O=C(Cn1cnc2cc([N+](=O)[O-])ccc2c1=O)Nc1ccc2c(c1)CCC2	0	0	0	10	-7	3267	.	.
Cc1ccc(C(=O)NNc2c3ccccc3nc3ccccc23)cc1	2	36*	16	23	?	3272	97*	103*
CCCCn1c(C)c(C(=O)O)c2cc(OC)ccc21	1	2	2	-6	-2	7866	.	.
Cc1ccc(Oc2ncc(CN3CCOCC3)s2)cc1	0	38*	-3	-5	5	5694	50*	44*
SMILES	BoNT-A LC inh2	Mtb FBA inh	Anthrax LF inh2	GDH-TPI counter-1	BoNT-F LC inh	Bead autofluor	Mtb FBA confirm	GDH-TPI counter-2
CN(C)CCNC(NC(=O)c1cccs1)C(Cl)(Cl)Cl (centres undefined)	0	-3	-3	0	-1	10955	.	.
CCCn1c(-c2ccc(OC)cc2)nc2c(=O)n(C)c(=O)[nH]c21	1	71*	3	-2	0	2238	1	-9
Cn1nc(C(F)(F)F)c(C(=O)Nc2ccc(F)cc2)c1Cl	0	-3	10	10	2	4579	.	.
COc1ccc(S(=O)(=O)NCc2cc(=O)n(C)c(=O)n2C)cc1F	0	2	1	-3	5	5318	.	.
Cc1ccc(/C=N/NC(=O)c2cc(C)oc2C)o1	0	0	-1	19	2	2791	.	.
COC(=O)C1CCN(C(=O)COC(=O)C2CCN(S(=O)(=O)c3c(Cl)cccc3Cl)CC2)CC1	1	3	-2	-4	-4	?	.	.
COc1ccc2oc(C(=O)OCC(=O)Nc3ccc(C(=O)N(C)C)cc3)c(C)c2c1	2	28*	4	9	13	5983	44*	44*
COCCNC(=O)CN1C(=O)NC(c2ccccc2)(c2ccccc2)C1=O	1	5	0	3	4	3940	.	.
CC1(C(=O)NS(=O)(=O)Cc2ccccc2C(F)(F)F)CCN1C(=O)Cc1ccccc1 (centres undefined)	0	0	-2	-1	-2	3644	.	.
Cc1ccc(C=Nc2ccccc2C(N)=O)cc1	-1	65*	-3	1	-8	10640	83*	74*
CCN(CC)CCCNC(=O)CCn1nc(-c2ccccc2)ccc1=O	2	1	4	6	4	3921	.	.
Cc1csc2ncc(C(=O)NCc3ccco3)c(=O)n12	0	35*	-2	24	3	10947	124*	115*
CCOCCCNC(=O)c1cn(CC)c2ccc(S(=O)(=O)N(C)C3CCCCC3)cc2c1=O	0	1	0	7	1	5717	.	.
